Assay outcomes deposited in PubChem by National Center for Advancing Translational Sciences (NCATS).
In the library only some 21% were active in any assay of this set; here they are far more common.
Pf growth 96h: P. falciparum growth inhibition at 96 hour, primary screen for plastid delayed-death inhibitors. P. falciparum luciferase reporter growth, 96 h. Potency, µM (doses to about 28.7 µM), without a hit: at the highest dose activity change, negative = inhibition, usual class: inhibitors. hit rate 6.9% among 320,000; note: potency is the fitted concentration of half-maximal effect; % is set by controls: 0 for no effect and ±100 for the full control effect
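Infected RBCs, 2% Hct / 0.05% parasitemia final; luciferase-reporter P. falciparum; cpd 96 h, 37 C, 5% CO2; luciferase detection reagent; luminescence.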
Shiga toxin inh: inhibitors of Shiga toxin in Vero cells | Vero cells, Shiga toxin protein synthesis inhibition reporter | inhibition, % at 38.7 µM | hit rate 9.2% among 290,000; in the data active = inhibition mostly above about 28%, no sharp cut-off; inactive = mostly below about 43%; note: 0% is about no effect
HCV inhibitor: blocks hepatitis C virus; Potency, µM (doses to about 41.8 µM), for the others: at the highest dose activity change, negative = inhibition, most hits filed as inhibitors; Huh7.5.1 HCVcc-Cre infection, luciferase reporter, 44 h; hit rate 3.4% among 340,000; note: potency is the fitted concentration of half-maximal effect; % is set by controls: 0 for no effect and ±100 for the full control effect
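Compounds are dispensed onto cells plated 4 h earlier at 1,000 per well, with HCVcc-Cre virus (about 0.5 moi) added next. Following 44 h of culture, luminescent signal is measured for 15 sec after 15 min with substrate at room temperature.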
CHX counter: counter-screen hit for Shiga toxin inhibitors, cycloheximide; cell reporter, cycloheximide protein synthesis inhibition counterscreen; max response, %; AID 2314; hit rate 12% among 300,000; in the data active = max response mostly above about 13%, no sharp cut-off; inactive = mostly below about 14%; note: read at 38.3 µM for the half of the compounds with a filed dose; 0% is about no effect
HCMV inh: human cytomegalovirus inhibition; HFF cells, HCMV-luciferase reporter, 72 h; active compounds read low; hit rate 4.5% among 410,000; activity change, negative = inhibition, % at 57.5 µM; AID 1259415; in the data active = activity change below about -60%; inconclusive = no clear call, values can overlap the other calls; inactive = above about -39%; note: % is set by controls: 0 for no effect and ±100 for the full control effect
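HFF cells seeded 16 h at 37C, treated with compounds, infected with luciferase-reporter HCMV at MOI 1 PFU/cell; luciferase read at 72 h post infection, normalized to buffer-only and Salinomycin controls.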
Pf growth 48h: inhibits P. falciparum growth in the first generation, 48 h | P. falciparum luciferase growth in erythrocytes, 48 h | Potency, µM (top dose mostly 28.7 µM), without a hit: top-dose activity change, negative = inhibition, actives largely listed as inhibitors | hit rate 5.9% among 310,000; note: potency is the fitted concentration of half-maximal effect; % is set by controls: 0 for no effect and ±100 for the full control effect
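Here the parasites carry a stable luciferase gene and grow inside erythrocytes in Albumax-based RPMI medium with compound for one erythrocytic cycle. Activity is scored as loss of luminescent signal.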
An asterisk follows results filed as active; ? = inconclusive; . = no result given; + = active, no number; ! = not confirmed by another sample. Unless noted, calls come from the whole dose curve; as a rule, active = well fitted inhibition curve with a large enough effect; inconclusive = small, poorly fitted or top-dose-only effect, or another doubt; inactive = no such curve, though single readings can be large or run the other way.

SMILES | Pf growth 96h | Shiga toxin inh | HCV inhibitor | CHX counter | HCMV inh | Pf growth 48h
COc1ccccc1NC(=O)COC(=O)c1[nH]c(=O)[nH]c(=O)c1N | . | . | 15.4% | . | -5.0 | .
CSc1nc(SCC(=O)NCc2ccco2)c2c3c(sc2n1)COC(C)(C)C3 | -1.3% | 27.6 | ? | 7.4 | 8.8 | ?
Cc1ccc(C23CC4CC(CC(NC(=O)N5CCN(C)CC5)(C4)C2)C3)cc1 | . | -9.6 | 12.6µM* | -3.1 | -5.9 | -27.3%
CCCCC(=O)NC(c1ccco1)c1c(O)ccc2ccccc12 (centres undefined) | ? | 13.1 | -16.8% | -0.5 | 24.9 | 11.7µM*
COC(=O)C1=C(c2ccccc2)C[C@@H]2CC[C@H]1N2C(=O)NCc1ccc(C(F)(F)F)cc1 | . | . | ? | . | -14.5 | .
O=C(NCc1ccc2c(c1)OCO2)C12CN(Cc3ccccc3)CC1C(c1cccc([N+](=O)[O-])c1)=NO2 (centres undefined) | ? | 1.7 | -23.3% | -0.9 | -3.7 | 9.28µM*
O=C(CCl)NCCCN(C(=O)C(Cl)Cl)c1ccc([N+](=O)[O-])cc1 | 7.38µM* | 13.3 | ? | -0.8 | -103.2* | 6.57µM*
Cc1ccc(C(=O)NCC(=O)Nc2ncccc2C)s1 | 56.1% | . | -0.6% | . | -29.0 | 37.5%
CC(=O)NC(Cc1cccc(F)c1)C(=O)NC1CCN(c2nnnn2-c2ccccc2)CC1 (centres undefined) | ? | 24.1 | 21.0% | -2.4 | -10.2 | -9.7%
Cc1cc(F)ccc1NC(=O)c1cc(S(=O)(=O)N2CCc3ccccc32)cn1C | 10.4µM* | 1.2 | ? | 1.1 | -14.8 | ?
Cc1ccc(NC(=O)CCn2cnc3ccccc3c2=O)cc1 | ? | 23.4 | -11.0% | 12.6 | -14.2 | 2.6%
COc1ccccc1-c1cc(C(=O)N/N=C/c2cccs2)c2ccccc2n1 | 4.15µM* | 18.7 | ? | -0.1 | ? | .
COc1ccc(Cc2noc(-c3ccc(C)cc3)n2)cc1 | 6.8% | 72.4* | -1.4% | 28.7* | 22.5 | 72.9%
CC(=O)c1ccc(N2CCN(c3ncnc4c3cnn4C)CC2)cc1 | . | . | . | . | 13.3 | .
Cc1csc(NC(=O)c2ccccc2[N+](=O)[O-])n1 | 73.8% | -17.5 | -0.2% | -5.3 | 33.2 | .
CC1(C(=O)Nc2ccccc2Br)CCN1C(=O)Cc1ccc(Cl)cc1Cl (centres undefined) | . | . | . | . | 4.6 | .
CC(=O)Nc1ccc(N(C(=O)Cc2cccs2)C(C(=O)NC2CCCC2)c2ccncc2)cc1 (centres undefined) | ? | -7.6 | 2.7% | -4.9 | 21.4 | -64.3%
C=CCn1c(=O)c2c(nc3n2CCCN3Cc2ccccc2)n(C)c1=O | -25.1% | -17.5 | 18.1% | 3.6 | -9.3 | ?
COc1ccccc1NC(=S)N(CCCN(C)C)Cc1cc2cc3c(cc2[nH]c1=O)OCO3 | 4.5% | -4.4 | -18.7% | -1.8 | 20.6 | -20.4%
CCn1c(=O)c([N+](=O)[O-])c(NCCCn2ccnc2)c2ccccc21 | 21.1% | -0.9 | 4.9% | -3.1 | -64.5* | 15.9%
O=C(NCc1ccc(F)cc1)C1CC(=O)N(C2CCCCCCC2)C1 (centres undefined) | ? | -6.2 | -3.8% | 3.6 | -22.2 | 7.8%
COc1ccc([C@H]2CC(=O)C=C(c3ccc(Cl)c(C(F)(F)F)c3)C2)cc1OC | ? | . | ? | . | 8.6 | ?
CCC(SC1=Nc2ccccc2C2=NC(CC(C)C)C(=O)N12)C(=O)Nc1ccc2c(c1)OCO2 (centres undefined) | 6.1% | 40.3* | 8.91µM*! | 23.0* | 19.8 | ?
O=C(c1cc2cc(Br)ccc2o1)N1CCOCC1 | 0.5% | 50.5* | 15.2% | 18.7* | -5.5 | 63.8%
CC1CCc2nc(NC(=O)Nc3ccc4c(c3)OCO4)sc2C1 (centres undefined) | ? | 91.1* | ? | 44.7* | 21.9 | 59.6%
SMILES | Pf growth 96h | Shiga toxin inh | HCV inhibitor | CHX counter | HCMV inh | Pf growth 48h
CC1=CC(C)(C)[N+](C)=CN1c1ccccc1 | 8.28µM* | -8.2 | -5.1% | -4.2 | 17.7 | ?
O=S(=O)(Nc1cccnc1)c1ccc(Br)c2ccccc12 | ? | -16.5 | 2.7% | -2.6 | ? | 14.1%
COC(=O)c1cn(C(=O)c2cccc(Br)c2)c2ccccc12 | 207.9% | -4.9 | -0.8% | -1.8 | 46.5 | .
CCCCNC(=O)CSc1nnc(-c2ccc(S(=O)(=O)N3CCCC3)cc2)n1C | 17.0% | -1.7 | 21.1% | 1.2 | -22.8 | ?
Cn1nnc(NC(=O)c2ccc3ccccc3c2)n1 | ? | + | -21.6% | 30.2* | 33.8 | ?
COc1ccc(N=C(NN)c2ccc3ccccc3n2)cc1 | 2.2% | 20.1 | 6.1% | 17.4 | -89.2* | 130.2%
COC(=O)c1cc2ccccc2c(-c2c(O)ccc3ccccc23)c1O | ? | -16.4 | 5.3% | -1.9 | -32.0 | 9.28µM*
Cc1ccccc1NC(=O)c1c(C)nc(SCC(=O)OCc2ccccc2)c(C#N)c1-c1ccc(F)cc1 | ? | -15.1 | ? | -8.7 | -22.7 | 13.1µM*
COc1ccc(-c2nc(SCC(=O)NCCCc3ccccc3)n[nH]2)cc1 | . | . | . | . | -66.7* | .
CCOc1cccc(OCCn2cnc3ccccc3c2=O)c1 | 10.4µM* | 35.0* | -0.3% | 12.6 | 32.0 | 67.6%
CCOC(=O)N1CCN(C(=O)CC(=O)Nc2ccc3nc4n(c(=O)c3c2)CCCCC4)CC1 | 6.9% | -12.9 | -4.6% | 1.4 | 50.8 | 5.86µM*
CCCNC(=O)C1CCC(Cn2c(=O)c3sccc3n(CC(=O)N3CCCC3)c2=O)CC1 (centres undefined) | . | . | . | . | 6.1 | .
Cc1ccc(C)c(N2CCN(C(=O)C34CC5CC(C3)CC(n3nnc(C)n3)(C5)C4)CC2)c1 | ? | 11.7 | 17.8µM* | 1.5 | -38.0 | 10.4µM*
Cn1cncc1C#Cc1ccc2cc(C3(O)CCCCC3)oc(=O)c2c1 | ? | . | 13.9% | . | -1.0 | -0.3%
CCN1CCN(Cc2ccc(NC(=O)c3ccc(C)c(NC(=O)c4cc(-c5ccc(Br)cc5)n[nH]4)c3)cc2C(F)(F)F)CC1 | 1.85µM* | -3.1 | ? | -1.8 | ? | 1.04µM*
CC(CC(=O)N(C)CC(=O)Nc1ccc(N2CCOCC2)cc1)c1ccccc1 (centres undefined) | -3.8% | . | 1.6% | . | -5.1 | ?
CC(C)Cn1c(=O)c2c(nc3n2CCCN3Cc2ccccc2)n(C)c1=O | 11.7µM* | -13.4 | ? | -4.3 | . | 10.4µM*
Nc1cc(-c2ccccc2)nn1Cc1ccc(Cl)cc1 | 206.4% | 48.7 | ? | 9.8 | ? | ?
Oc1oc(-c2ccccc2)nc1/C=N/c1ccccn1 | 11.7µM* | 9.5 | -0.7% | -2.2 | -22.2 | -28.5%
O=C(N/N=C/c1cccs1)c1cc(-c2ccncc2)nc2ccccc12 | ? | -1.5 | ? | -1.4 | -72.3* | -11.6%
